# Records with an inconclusive call do not appear. The source made the active and inactive calls. The calls were made as follows: active = hit-call score of the fitted dose curve at least 0.9, where 1 is the maximum; inconclusive = response in the unintended direction; inactive = score below 0.9.
# Assay: ACEA_ER_AUC_viability: ACEA Biosciences xCELLigence Real-Time Cell Analysis on Estrogen Receptor Agonism for Viability (AID 2283782);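 also: hit means loss of impedance signal meaning reduced cell growth or viability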
# Method in brief: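 Read-out: real-time electrical impedance (RT-CES) area under curve, loss of signal taken as reduced viability, normalized to DMSO baseline. T-47D cells, charcoal-stripped serum medium, compounds up to 100 uM final, continuous exposure, 80 h.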
SMILES,AC50,outcome
CC(O)C#N (configuration not stated),50 µM (active),–
FC(F)(F)C(F)(C(F)(F)F)C(F)(F)C(F)(F)CC1CO1 (configuration not stated),–,inactive
Cc1c([N+](=O)[O-])cc2c(c1[N+](=O)[O-])C(C)(C)CC2(C)C,82.3 µM (active),–
CC(C)(C)c1ccccc1OP(=O)(Oc1ccccc1)Oc1ccccc1,–,inactive
COP(N)(=S)OC,32.4 µM (active),–
Cn1[nH]nnc1=S,–,inactive
COP(=O)(CCC(=O)NCO)OC,56.8 µM (active),–
CCOP(=O)(O)C(N)=O,–,inactive
OCC(F)(F)OC(F)(F)C(F)(F)OC(F)(F)C(F)(F)OC(F)(F)CO,137 µM (active),–
CCOP(=S)(OCC)SCn1nnc2ccccc2c1=O,–,inactive
Cc1ccc(C(=O)Cl)cc1,–,inactive
N#Cc1ccc(O)cc1,–,inactive
Cc1ccc2c(c1N)C(=O)c1ccccc1C2=O,–,inactive
CC1=C(C(=O)Nc2ccccc2)S(=O)(=O)CCO1,28.6 µM (active),–
CCOP(=S)(OCC)SCSc1ccc(Cl)cc1,27.9 µM (active),–
CCN(CC)C1CCCCC1,–,inactive

SMILES,AC50,outcome
O=C(O)C(F)(F)OC(F)(F)C(F)(F)OC(F)(F)C(=O)O,–,inactive
Cc1cc(C)c(C(=O)P(=O)(c2ccccc2)c2ccccc2)c(C)c1,73.1 µM (active),–
C=CC(=O)OCC(F)(F)C(F)F,–,inactive
O=C(O)C(F)(F)OC(F)(F)C(F)(F)OC(F)(F)F,–,inactive
C=C(C)C(=O)OCC1CO1 (configuration not stated),–,inactive
C/C(=N\NC(=O)Nc1cc(F)cc(F)c1)c1ncccc1C(=O)O,–,inactive
N#C/C=C/c1ccccc1,50 µM (active),–
O=S(=O)(F)C(F)(F)C(F)(F)C(F)(F)C(F)(F)C(F)(F)C(F)(F)C(F)(F)C(F)(F)F,–,inactive
NNC(N)=S,–,inactive
CC(C)Nc1ccc(Nc2ccccc2)cc1,18 µM (active),–
N#Cc1c(-c2ccc(Cl)cc2)[nH]c(C(F)(F)F)c1Br,6.72 µM (active),–
Nc1ccc(Sc2ccc(N)cc2)cc1,–,inactive
CC(Cl)CN(C)C (configuration not stated),34.9 µM (active),–
Nc1ccc([N+](=O)[O-])cc1Cl,–,inactive
CNC(=O)Oc1ccc(N(C)C)c(C)c1,39.7 µM (active),–
CCOP(=S)(OCC)SCS(=O)(=O)CC,–,inactive

# — PubChem BioAssay (EPA / NIEHS)
